Source: PubChem BioAssay
Active and inactive are the calls of the source.

Assays:
[1] = optical density shifts of acrAB sulA E. coli – strain DRC41, OD650, 48 h, E. coli filamentation inducer project, primary screen (AID 1152); details: higher = more signal, called active from +8 up or from −8 down;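 also: E. coli MC1000 strain DRC41 lacking acrAB efflux pump and sulA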
[2] = probe aLefty1 binding on compound microarray – biochemical, small-molecule microarray, 635/667 nm fluorescence, primary screen (AID 1153); details: higher = more signal;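 also: score merges spot fluorescence with signal-to-noise ratio from the scanned slide images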
[3] = plasmodial surface anion channel blockers, osmotic lysis – cell-based, P. falciparum Indochina, OD700, 1 h, primary screen (AID 1154); details: P. falciparum Indochina infected RBC osmotic lysis, higher = more signal, called active from +8 up or from −8 down
[4] = plasmodial surface anion channel blockers, osmotic lysis – cell-based, P. falciparum Indochina, OD700, 2 h, primary screen (AID 1155);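 also: lysis reports solute entry through the parasite surface anion channel PSAC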; details: P. falciparum Indochina infected erythrocytes, higher = more signal, called active from +8 up or from −8 down
[5] = changes in parasitized red cell lysis, either direction – P. falciparum Indochina, OD700, 3 h, PSAC antagonist project, primary screen (AID 1156); details: P. falciparum-infected erythrocytes, osmotic lysis, higher = more signal, called active from +8 up or from −8 down
[6] = plasmodial surface anion channel blockers, osmotic lysis – cell-based, P. falciparum Indochina, OD700, 18 h, primary screen (AID 1157); details: P. falciparum Indochina infected erythrocytes, osmotic lysis OD700, 18 h; higher = more signal, called active from +8 up or from −8 down
[7] = S6 kinase pathway phospho-S6 level changes – cell-based, A549, cytoblot, luminescence, serum-stimulated, primary screen (AID 1158); details: 5 h, higher = more signal;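 also: serum-stimulated A549 lung adenocarcinoma cells; signal is phosphorylated S6 detected by cytoblot immunostaining with HRP secondary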
[8] = target: NADPH oxidase 2 (Homo sapiens) (UniProt P04839); assay: compounds shifting NOX2 Amplex Red fluorescence – cell-based, HEK293-NOX2, PMA-stimulated, NOX inhibitor project, primary screen (AID 1159); details: 45 min, higher = more signal, called active from +8 up or from −8 down; also: test concentration not given here
[9] = target: NADPH oxidase 4 (Homo sapiens) (UniProt Q9NPH5); assay: compounds shifting NOX4 Amplex Red fluorescence – cell-based, HEK293-NOX4, tetracycline-induced, NOX inhibitor project, primary screen (AID 1160); details: HEK293-NOX4, Amplex Red H2O2 fluorescence, 45 min; higher = more signal, called active from +8 up or from −8 down
[10] = target: NADPH oxidase 5 (Homo sapiens) (UniProt Q96PH1); assay: compounds shifting NOX5 Amplex Red fluorescence – cell-based, HEK293-NOX5, NOX inhibitor project, primary screen (AID 1161); details: HEK293-NOX5, ionomycin, 45 min, higher = more signal
Chain of NADPH oxidase 5 (Homo sapiens) (Q96PH1 whole entry, looked up): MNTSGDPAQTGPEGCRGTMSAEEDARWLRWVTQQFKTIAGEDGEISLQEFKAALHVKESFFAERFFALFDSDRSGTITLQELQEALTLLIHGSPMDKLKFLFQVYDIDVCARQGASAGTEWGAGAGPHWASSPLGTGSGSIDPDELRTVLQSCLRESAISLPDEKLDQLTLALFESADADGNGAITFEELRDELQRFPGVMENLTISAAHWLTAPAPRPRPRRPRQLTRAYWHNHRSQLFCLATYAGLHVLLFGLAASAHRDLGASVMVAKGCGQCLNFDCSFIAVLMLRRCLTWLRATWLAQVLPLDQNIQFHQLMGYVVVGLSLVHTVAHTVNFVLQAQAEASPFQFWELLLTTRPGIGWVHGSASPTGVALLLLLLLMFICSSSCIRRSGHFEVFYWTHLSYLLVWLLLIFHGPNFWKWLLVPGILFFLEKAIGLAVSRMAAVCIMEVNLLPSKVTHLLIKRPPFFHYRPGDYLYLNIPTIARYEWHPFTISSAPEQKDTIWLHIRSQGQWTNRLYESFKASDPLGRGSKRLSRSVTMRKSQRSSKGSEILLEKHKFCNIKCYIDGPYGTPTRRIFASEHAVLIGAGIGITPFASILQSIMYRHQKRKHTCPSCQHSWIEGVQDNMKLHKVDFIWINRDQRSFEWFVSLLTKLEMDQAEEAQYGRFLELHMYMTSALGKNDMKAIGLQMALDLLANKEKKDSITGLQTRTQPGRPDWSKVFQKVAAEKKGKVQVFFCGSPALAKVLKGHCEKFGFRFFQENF

Chain of NADPH oxidase 4 (Homo sapiens) (Q9NPH5 whole entry, looked up): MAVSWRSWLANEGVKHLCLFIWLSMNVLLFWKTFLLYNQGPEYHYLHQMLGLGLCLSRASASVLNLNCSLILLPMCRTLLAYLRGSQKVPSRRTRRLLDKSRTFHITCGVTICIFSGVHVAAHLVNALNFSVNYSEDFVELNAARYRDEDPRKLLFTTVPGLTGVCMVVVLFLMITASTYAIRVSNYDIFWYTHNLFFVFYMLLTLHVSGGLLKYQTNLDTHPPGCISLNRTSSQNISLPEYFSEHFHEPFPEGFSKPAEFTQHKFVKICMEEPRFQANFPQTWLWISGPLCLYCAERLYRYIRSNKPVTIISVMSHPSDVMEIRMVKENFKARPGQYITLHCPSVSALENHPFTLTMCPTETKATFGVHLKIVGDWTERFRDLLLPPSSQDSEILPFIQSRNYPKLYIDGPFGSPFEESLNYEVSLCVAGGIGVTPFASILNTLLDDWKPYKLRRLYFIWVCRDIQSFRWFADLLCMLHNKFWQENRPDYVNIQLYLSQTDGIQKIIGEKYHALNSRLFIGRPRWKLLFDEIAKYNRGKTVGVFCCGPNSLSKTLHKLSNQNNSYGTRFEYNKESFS
Chain of NADPH oxidase 2 (Homo sapiens) (P04839 whole entry, looked up): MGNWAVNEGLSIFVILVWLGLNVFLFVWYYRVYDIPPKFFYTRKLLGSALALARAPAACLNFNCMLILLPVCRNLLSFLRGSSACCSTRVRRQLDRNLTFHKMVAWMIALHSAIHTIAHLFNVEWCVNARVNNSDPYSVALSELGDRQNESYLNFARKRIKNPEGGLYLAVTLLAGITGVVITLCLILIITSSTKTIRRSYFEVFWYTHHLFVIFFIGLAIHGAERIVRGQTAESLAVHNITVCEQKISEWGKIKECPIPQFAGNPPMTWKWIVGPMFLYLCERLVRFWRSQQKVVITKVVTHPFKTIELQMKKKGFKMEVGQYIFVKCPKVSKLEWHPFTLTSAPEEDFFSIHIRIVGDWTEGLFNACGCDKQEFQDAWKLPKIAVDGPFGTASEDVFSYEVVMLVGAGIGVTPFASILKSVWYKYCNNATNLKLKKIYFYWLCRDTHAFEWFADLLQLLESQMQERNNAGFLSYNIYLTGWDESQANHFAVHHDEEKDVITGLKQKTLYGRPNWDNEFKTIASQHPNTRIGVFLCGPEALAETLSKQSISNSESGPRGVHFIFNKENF

Compound	z-score [1]	composite z-score [2]	z-score [3]	z-score [4]	z-score [5]	z-score [6]	z-score [7]	z-score [8]	z-score [9]	z-score [10]
COC(=O)CC=C[C@@H](C)[C@@H](C=NO[C@@H]1O[C@H](COC(C)=O)[C@@H](OC(C)=O)[C@H](OC(C)=O)[C@H]1OC(C)=O)OC	-0.477 (inactive)	0.142	0.683 (inactive)	0.547 (inactive)	-0.193 (inactive)	0.416 (inactive)	-0.474	1.26 (inactive)	0.729 (inactive)	0.688
CCOC(=O)[C@H](CC(C)C)NC(=O)CCC1CC(OC(=O)NCc2cccc3ccccc23)CC2(CCCC(COC(=O)NCCOc3ccccc3)O2)O1 (stereo not given in full)	0.288 (inactive)	-0.372	-1.67 (inactive)	-0.658 (inactive)	-2.05 (inactive)	-0.391 (inactive)	-0.305	0.711 (inactive)	0.635 (inactive)	0.534
C=CC[C@@H]1C=C[C@H](ON=C(C)CCC(=O)OC[C@H]2O[C@H](C#Cc3ccccc3)C=C[C@@H]2Oc2ccc(C)cc2)[C@@H](CO)O1	-1.44 (inactive)	0.0594	28 (active)	6.05 (inactive)	0.068 (inactive)	1.57 (inactive)	-0.383	-0.367 (inactive)	0.0773 (inactive)	-0.431
CC(C)(C)N1C(=O)[C@H]2[C@H]3[C@H](O)[C@H](O)CC(=O)[C@@H]3CC[C@H]2C1=O	-0.767 (inactive)	-0.147	0.126 (inactive)	0.0976 (inactive)	-1.24 (inactive)	-0.0131 (inactive)	0.413	-3.23 (inactive)	0.0825 (inactive)	0.309
CON=C1[C@H]2CCn3c(=O)n(-c4ccccc4)c(=O)n3[C@H]2[C@H](O)[C@@H]2O[C@H]12	-1.04 (inactive)	-0.108	-0.713 (inactive)	-1.53 (inactive)	-0.801 (inactive)	-1.77 (inactive)	1.56	0.0197 (inactive)	0.3 (inactive)	1.26
O=C1C[C@@H](O)[C@@H](O)[C@@H]2[C@@H]3C(=O)N(Cc4ccccc4)C(=O)[C@@H]3CC[C@@H]12	-0.861 (inactive)	-0.0559	-0.0483 (inactive)	0.141 (inactive)	0.0313 (inactive)	-0.014 (inactive)	-0.224	1.04 (inactive)	0.286 (inactive)	-0.0644
CCOC(=O)C1=NO[C@]2(C=C(Br)C3(OCCCO3)[C@H]3O[C@H]32)C1	0.209 (inactive)	-0.0075	-0.228 (inactive)	0.142 (inactive)	-0.348 (inactive)	0.0748 (inactive)	-0.428	1.18 (inactive)	0.492 (inactive)	0.12
CCN1C(=O)[C@H]2[C@H]3[C@H](O)[C@H](O)CC(=NOC[C@H]4O[C@H](c5ccccc5)C=C[C@@H]4Oc4ccc(OC)cc4)[C@@H]3CC[C@H]2C1=O	0.575 (inactive)	0.171	10.7 (active)	1.65 (inactive)	0.622 (inactive)	0.809 (inactive)	-0.763	0.863 (inactive)	0.91 (inactive)	0.456
CC(C)CON=C1C[C@@H](O)[C@@H](O)[C@@H]2[C@@H]3C(=O)N(C(C)(C)C)C(=O)[C@@H]3CC[C@H]12	0.288 (inactive)	-0.0162	0.221 (inactive)	-0.239 (inactive)	-0.814 (inactive)	-0.089 (inactive)	-0.382	1.47 (inactive)	0.594 (inactive)	0.325
CCN1C(=O)[C@H]2[C@H]3[C@H](O)[C@H](O)CC(=O)[C@@H]3CC[C@H]2C1=O	0.0972 (inactive)	-0.149	-0.0937 (inactive)	-0.0275 (inactive)	-0.403 (inactive)	-0.138 (inactive)	-0.108	-1.19 (inactive)	0.1 (inactive)	0.0328
CC(C)(C)N1C(=O)[C@H]2[C@H]3[C@H](O)[C@H](O)CC(=O)[C@H]3CC[C@H]2C1=O	-0.714 (inactive)	-0.144	-0.0882 (inactive)	0.499 (inactive)	-0.933 (inactive)	0.183 (inactive)	1.23	1.22 (inactive)	-1.36 (inactive)	0.0957
CCO[C@H](c1cc(OC)cc([N+](=O)[O-])c1OC)[C@H](C)C=CCC(=O)OC	0.722 (inactive)	-0.202	0.905 (inactive)	-0.222 (inactive)	-0.361 (inactive)	0.148 (inactive)	-0.168	-0.295 (inactive)	0.276 (inactive)	0.893
CO[C@H]1COC(=O)CC=C[C@@H](C)[C@H](OC)COC(=O)[C@@H]2CCCN2C(=O)CC=C[C@@H]1C	0.544 (inactive)	0.114	-0.0903 (inactive)	-0.289 (inactive)	-0.32 (inactive)	-0.0159 (inactive)	1.14	0.833 (inactive)	0.196 (inactive)	0.0432
CCOC(=O)[C@H](Cc1ccccc1)NC(=O)CCC1CC(OC(=O)NCCc2ccc(F)cc2)CC2(CCCC(COC(=O)NCC3CCCCC3)O2)O1 (stereo not given in full)	1.08 (inactive)	-0.0536	-0.0955 (inactive)	0.672 (inactive)	0.753 (inactive)	0.416 (inactive)	0.681	0.102 (inactive)	1.12 (inactive)	0.0102
CO[C@H]1COC(=O)CCC[C@@H](C)[C@H](OC)COC(=O)[C@@H]2CCCN2C(=O)CC=C[C@@H]1C	-0.704 (inactive)	-0.005	-1.11 (inactive)	-1.08 (inactive)	-0.186 (inactive)	-0.939 (inactive)	-0.112	-0.336 (inactive)	-0.00577 (inactive)	0.282
C=COC[C@@H]1CN2[C@@H](CC[C@@H](C)[C@@H]2c2ccc(Br)cc2)C(=O)O1	-0.778 (inactive)	-0.0984	2.08 (inactive)	-0.0728 (inactive)	0.429 (inactive)	-0.959 (inactive)	0.993	0.723 (inactive)	-0.595 (inactive)	-1.14
CC(CCN1CCCCc2nc(C)c(C)cc21)=NOC[C@@H](O)COCc1ccco1	0.721 (inactive)	-0.0559	1.56 (inactive)	0.279 (inactive)	0.876 (inactive)	0.343 (inactive)	0.327	-1.07 (inactive)	-0.199 (inactive)	-0.153
CO[C@H]1COC(=O)CCC[C@@H](C)[C@H](OC)COC(=O)[C@@H](C)NC(=O)CC=C[C@@H]1C	0.312 (inactive)	-0.0969	-0.806 (inactive)	-0.912 (inactive)	0.565 (inactive)	-1.59 (inactive)	1.05	-1.18 (inactive)	-2.55 (inactive)	-1.3
CCOC(=O)CCN1C(=O)[C@H]2[C@H]3[C@H](O)[C@H](O)CC(=NOCc4ccccc4)[C@H]3CC[C@H]2C1=O	1.02 (inactive)	0.914	3.06 (inactive)	0.939 (inactive)	-0.35 (inactive)	0.451 (inactive)	-0.578	-0.43 (inactive)	0.622 (inactive)	0.279
COC(=O)CC=C[C@@H](C)[C@@H]1C=C[C@H](O)[C@@H](CO)O1	0.372 (inactive)	-0.472	0.0339 (inactive)	0.447 (inactive)	-0.27 (inactive)	-0.0707 (inactive)	0.338	0.418 (inactive)	-0.23 (inactive)	0.576
CCOC(=O)[C@H](CC(C)C)NC(=O)CCC1CC(OC(=O)NCCc2ccc(F)cc2)CC2(CCCC(COC(=O)NCCc3ccc(Cl)cc3)O2)O1 (stereo not given in full)	-1.29 (inactive)	0.18	2.96 (inactive)	-0.44 (inactive)	0.235 (inactive)	0.0264 (inactive)	-0.146	0.333 (inactive)	1.32 (inactive)	1.33
COC(=O)[C@H](C)NC(=O)CCC1CC(OC(=O)NCc2cccc3ccccc23)CC2(CCCC(COC(=O)NCC(c3ccccc3)c3ccccc3)O2)O1 (stereo not given in full)	0.223 (inactive)	-0.0562	-0.228 (inactive)	-0.0825 (inactive)	-1.34 (inactive)	-0.242 (inactive)	0.863	-0.121 (inactive)	1.09 (inactive)	1.47
CCOC(=O)[C@H](CC(C)C)NC(=O)CCC1CC(OC(=O)NCCc2ccc(F)cc2)CC2(CCCC(COC(=O)NCCOc3ccccc3)O2)O1 (stereo not given in full)	-0.221 (inactive)	-0.263	4.92 (inactive)	0.394 (inactive)	0.881 (inactive)	0.323 (inactive)	0.45	1.82 (inactive)	0.31 (inactive)	1.33
CC=CC1=C(CO)C(=O)[C@@H]2O[C@@H]2C1=O	0.33 (inactive)	-0.202	-0.4 (inactive)	-0.344 (inactive)	-0.501 (inactive)	-0.267 (inactive)	-0.292	2.08 (inactive)	-0.329 (inactive)	0.846
CCOC(=O)[C@H](Cc1ccccc1)NC(=O)CCC1CC(OC(=O)NCCc2ccc(F)cc2)CC2(CCCC(COC(=O)NCc3ccccc3)O2)O1 (stereo not given in full)	-0.713 (inactive)	-0.152	-0.623 (inactive)	-0.567 (inactive)	-0.857 (inactive)	-0.144 (inactive)	0.0765	-0.0815 (inactive)	1.21 (inactive)	0.616
COC(=O)[C@@H]1CC[C@H](C)[C@@H](c2ccc(C)cc2)N1C(=O)c1ccc(C=NO[C@H](C)c2cn([C@@H]3COC[C@H]3O)nn2)cc1	0.153 (inactive)	0.109	22.6 (active)	3.19 (inactive)	0.615 (inactive)	1.52 (inactive)	-0.477	-0.166 (inactive)	0.124 (inactive)	0.196
